Screening data deposited in PubChem by National Center for Advancing Translational Sciences (NCATS).
AmpC inh detg = qHTS Inhibitors of AmpC Beta-Lactamase (assay with detergent); P00811; AmpC hydrolysis of nitrocefin, absorbance 480 nm, 0.01% Triton; Potency, µM (top dose mostly 114 µM), for the others: top-dose activity change, negative = inhibition, most hits filed as inhibitors; 0.041% of 370,000 active; AID 485294, 2010;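 also: potency is read from the fitted curve at half-maximal effect; 0% = no-compound wells and -100% = no-enzyme wells; nearly all actives have a fitted effect of over 25% in size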
Target sequence (P00811 whole entry, looked up): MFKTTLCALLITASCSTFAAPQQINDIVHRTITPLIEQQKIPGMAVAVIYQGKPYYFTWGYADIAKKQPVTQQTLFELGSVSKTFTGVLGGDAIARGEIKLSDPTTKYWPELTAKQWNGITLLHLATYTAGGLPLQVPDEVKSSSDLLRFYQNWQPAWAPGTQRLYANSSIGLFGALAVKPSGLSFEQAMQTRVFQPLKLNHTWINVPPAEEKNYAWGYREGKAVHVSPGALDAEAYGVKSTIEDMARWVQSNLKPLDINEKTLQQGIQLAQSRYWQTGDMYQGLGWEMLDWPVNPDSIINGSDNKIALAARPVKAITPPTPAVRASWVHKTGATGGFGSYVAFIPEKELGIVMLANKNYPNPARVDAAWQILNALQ
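20 mM phosphate pH 7.0 + 0.01% (detergent screen) or 0.0001% Triton X-100; 5.3 nM AmpC reagent; cpd preinc 15 min RT; nitrocefin (800 uM stock) to start; A480 q20 s × 4 min; Activity was normalised to no-enzyme and no-compound control wells.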
AmpC no deterg = qHTS Inhibitors of AmpC Beta-Lactamase (assay without detergent); 0.52% of 330,000 active; AID 485341, 2010; Potency, µM (top dose mostly 57.1 µM), for inactives: top-dose activity change, negative = inhibition, most hits filed as inhibitors; P00811; AmpC nitrocefin hydrolysis, absorbance 480 nm, 0.0001% Triton;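 also: potency is read from the fitted curve at half-maximal effect; plate controls were no compound for no effect and no enzyme for full effect; nearly all actives have a fitted effect of over 20% in size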
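20 mM phosphate pH 7.0 + 0.01% (detergent screen) or 0.0001% Triton X-100; 5.3 nM AmpC reagent; cpd preinc 15 min RT; nitrocefin (800 uM stock) to start; A480 q20 s × 4 min; Activity was normalised to no-enzyme and no-compound control wells.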
Shiga toxin inh = A qHTS for Small Molecule Inhibitors of Shiga Toxin; Vero cells, Shiga toxin protein synthesis inhibition reporter; inhibition, % at 38.7 µM; 9.2% of 290,000 active; in the data active = inhibition mostly above about 28%, no sharp cut-off; inactive = mostly below about 43%; also: 0% is about no effect
CHX counter = Cycloheximide Counterscreen for Small Molecule Inhibitors of Shiga Toxin | cell reporter, cycloheximide protein synthesis inhibition counterscreen | 12% of 300,000 active | max response, %; in the data active = max response mostly above about 13%, no sharp cut-off; inactive = mostly below about 14%; also: read at 38.3 µM for the half of the compounds with a filed dose; 0% is about no effect
SARS PLpro yeast = qHTS of Yeast-based Assay for SARS-CoV PLP. S. cerevisiae expressing SARS-CoV PLpro, growth rescue. AID 485353, 2010. 0.19% of 330,000 active. Potency, µM (top dose mostly 32.9 µM), inactives show top-dose activity, positive = growth rescue, hits mostly activators; calls by dose curve; also: potency is read from the fitted curve at half-maximal effect; 0% is about no effect; nearly all actives have a fitted effect of over 55% in size
AMA1 RON2 block = qHTS for Inhibitors of AMA1-RON; Towards Development of Antimalarial Drug Lead: Primary Screen; Plasmodium falciparum AMA1 (3D7) - RON2 peptide interaction; AlphaScreen AMA1-biotinylated RON2 peptide binding; Potency, µM (series often up to 58.2 µM), inactives show at the top dose activity change, negative = inhibition, most hits filed as inhibitors; 0.2% of 360,000 active; AID 720542, 2013;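 also: potency is read from the fitted curve at half-maximal effect; 0% = vehicle wells and -100% = peptide control; nearly all actives have a fitted effect of over 45% in size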
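AMA1 (3D7) with his tag at 25 nM final met compounds first, then biotinylated RON2 peptide at 25 nM; detection used donor plus acceptor beads, 10 µg/mL apiece, read by AlphaScreen after 30 min at room temperature.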
* hit, by the source's call; [ ] = another dose, or the depositor's remark. Only a selection was taken, and hits are over-represented in it overall. Unless noted, calls follow the shape of the dose curve; as a rule, active = well fitted curve in the direction sought with a large enough effect; inconclusive = small, poorly fitted or top-dose-only effect, or another doubt; inactive = no such curve, though single readings can be large; an effect the other way counts as inactive or inconclusive.

Results for Cc1ccc(-c2ccc(SCC(=O)NC3CCCC3)nn2)cc1 ?
AmpC inh detg: -3%; AmpC no deterg: 0%; Shiga toxin inh: 8; CHX counter: 4; SARS PLpro yeast: 2%; AMA1 RON2 block: -1%

How did Cc1ccc(C(C)(O)CS(=O)(=O)Cc2ccccc2)cc1 (stereo not given) do in these assays?
AmpC inh detg: -11%; AmpC no deterg: -45%; Shiga toxin inh: 19; CHX counter: 16*; SARS PLpro yeast: 0%; AMA1 RON2 block: -9%

How did COc1ccc(-c2[nH]ncc2CN(C)Cc2cccnc2)c(OC)c1 do in these assays?
AmpC inh detg: 0%; AmpC no deterg: -1%; Shiga toxin inh: -5; CHX counter: 1; SARS PLpro yeast: 0%; AMA1 RON2 block: 0%

How did Cc1[nH]c2ccc(C(=O)N3CCCC3)cc2c1C do in these assays?
AmpC inh detg: -8%; AmpC no deterg: -2%; Shiga toxin inh: 23; CHX counter: 30*; SARS PLpro yeast: 2%; AMA1 RON2 block: -3%

How did O=C(NN=Cc1c[nH]c2ccccc12)NN=Cc1c[nH]c2ccccc12 do in these assays?
AMA1 RON2 block: 0%

What do the screens show for `Cc1ccc(Sc2nnc(-c3ccccc3)cc2C#N)cc1`?
AmpC inh detg: -3%; AmpC no deterg: -24%; Shiga toxin inh: 36; CHX counter: 6; SARS PLpro yeast: 0%; AMA1 RON2 block: 0%

Results for COc1ccc(NC(=O)CCC(=O)c2cccs2)c(OC)c1 ?
AmpC inh detg: -1%; AmpC no deterg: -18%; Shiga toxin inh: 77*; CHX counter: 31*; SARS PLpro yeast: 1%; AMA1 RON2 block: 3%

How did COCC(=O)Nc1nnc(COc2ccc(Cl)cc2)s1 do in these assays?
AmpC inh detg: inconclusive; AmpC no deterg: -10%; Shiga toxin inh: 73*; CHX counter: 20*; SARS PLpro yeast: -20%; AMA1 RON2 block: 0%

What do the screens show for `O=C(CNC1CCCC1)Nc1cc(Cl)ccc1[N+](=O)[O-]`?
AmpC inh detg: 5%; AmpC no deterg: -16%; Shiga toxin inh: 9; CHX counter: 3; SARS PLpro yeast: 0%; AMA1 RON2 block: -14%

How did COc1ccc(Nc2ncnc3c2c(C)c(C)n3CCO)cc1 do in these assays?
AmpC inh detg: -2%; AmpC no deterg: 1%; Shiga toxin inh: 72*; CHX counter: 48*; SARS PLpro yeast: -2%; AMA1 RON2 block: -2%

Results for CCN(CC)C(=O)CSc1nnc(-c2ccco2)o1 ?
AmpC inh detg: 1%; AmpC no deterg: -15%; Shiga toxin inh: 47*; CHX counter: 23*; SARS PLpro yeast: 31%; AMA1 RON2 block: 36%

Results for CN(C(=O)COC(=O)c1cc2ccccc2oc1=O)C1CCCCC1 ?
AmpC no deterg: -10%; SARS PLpro yeast: 0%; AMA1 RON2 block: 8%

Results for O=c1[nH]c(=S)[nH]c(O)c1N=Nc1cc2c(cc1[N+](=O)[O-])OCO2 ?
AmpC inh detg: 1%; AmpC no deterg: -18%; Shiga toxin inh: -11; CHX counter: -2; SARS PLpro yeast: 7%; AMA1 RON2 block: -27%

What do the screens show for `CCOc1cccc(/C=N/NC(=O)c2cc(C3CC3)[nH]n2)c1O`?
AmpC inh detg: -11%; AmpC no deterg: -41%; Shiga toxin inh: 2; CHX counter: 18*; SARS PLpro yeast: inconclusive; AMA1 RON2 block: 102%

How did O=C(NCCS(=O)(=O)N1CCN(c2ccc(F)cc2)CC1)C1CC(=O)N(c2ccc(F)cc2)C1 (stereo not given) do in these assays?
AmpC inh detg: 11%

What do the screens show for `CC(=O)Nc1ccc(NC(=O)CSc2nnc(-c3ccccc3)n2Cc2ccc3c(c2)OCO3)cc1`?
AmpC inh detg: -5%; AmpC no deterg: 22%; Shiga toxin inh: -6; CHX counter: 2; SARS PLpro yeast: -3%; AMA1 RON2 block: -10%

How did CCN1C(=O)/C(=C/c2ccc(C)s2)NC1=S do in these assays?
AmpC inh detg: 0%; AmpC no deterg: -21%; Shiga toxin inh: 8; CHX counter: 18; SARS PLpro yeast: inconclusive; AMA1 RON2 block: 20%

What do the screens show for `Oc1ccccc1C1=NC(c2ccccc2)NC(c2ccccc2)C1` (stereo not given)?
AMA1 RON2 block: 4%

How did CCOc1ccc(C(=O)NCC(=O)Nc2ccc3c(c2)OCO3)cc1OCC do in these assays?
AmpC inh detg: -17%; AmpC no deterg: -4%; SARS PLpro yeast: 1%; AMA1 RON2 block: 22%

Results for C=CCN(CC=C)CCOc1cc(C)ccc1[N+](=O)[O-] ?
AmpC inh detg: -13%; AmpC no deterg: -3%; Shiga toxin inh: 40*; CHX counter: 18*; SARS PLpro yeast: 1%; AMA1 RON2 block: -12%

What do the screens show for `COc1ccc(NC(=O)c2ccccc2SC)cc1`?
AmpC inh detg: 6%; AmpC no deterg: -16%; Shiga toxin inh: 67*; CHX counter: 54*; SARS PLpro yeast: -1%; AMA1 RON2 block: 0%

How did COc1ccc(-c2nn3c(-c4ccc(F)cc4)nnc3s2)cc1 do in these assays?
AmpC inh detg: -1%; AmpC no deterg: 11%; Shiga toxin inh: 15; CHX counter: 17; SARS PLpro yeast: -7%; AMA1 RON2 block: 13%

Results for COc1ccc(C(=O)N2CC(c3ccccc3)CC2=O)cc1 (stereo not given) ?
AmpC inh detg: -7%; AmpC no deterg: 2%; Shiga toxin inh: 63*; CHX counter: 44*; SARS PLpro yeast: 1%; AMA1 RON2 block: -5%

Results for N/C(=N\OC(=O)CCCc1ccccc1)c1ccccc1 ?
AmpC inh detg: 5%; AmpC no deterg: -22%; Shiga toxin inh: 27; CHX counter: 31*; SARS PLpro yeast: 1%; AMA1 RON2 block: 34%

What do the screens show for `NS(=O)(=O)c1ccc2nc(NC(=O)c3ccc4c(c3)OCCO4)sc2c1`?
AmpC inh detg: -14%; AmpC no deterg: -14%; Shiga toxin inh: -11; CHX counter: -2; SARS PLpro yeast: -5%; AMA1 RON2 block: -5%

What do the screens show for `CSc1ccc(Cn2c(C)c(C(=O)NCc3cccc(C)c3)sc2=O)cc1`?
AMA1 RON2 block: 0%

Results for Cc1ccc(NC(=O)CSc2nc(N)c3cc4c(nc3n2)CCCC4)cc1 ?
AmpC inh detg: -5%; AmpC no deterg: 14µM*; Shiga toxin inh: active; CHX counter: 33*; SARS PLpro yeast: 3%; AMA1 RON2 block: 30%
